# Source: PubChem BioAssay (NCATS)
# Records with an inconclusive call do not appear. A number with no mark means an inactive call. Calls come from the whole dose curve; as a rule, active = well fitted inhibition curve with a large enough effect in the polarisation, with a control signal flat (not every such curve was filed as active); inconclusive = small, poorly fitted or top-dose-only effect, or effect the other way; inactive = flat fitted curve, though single readings scatter; the % refers to the polarisation.
# Target: Peptidyl-prolyl cis-trans isomerase NIMA-interacting 1 (Homo sapiens) (UniProt Q13526)
# Assay: qHTS Validation Assay to Find Inhibitors of Pin1 (AID 504536);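 note: 0% = full Pin1 enzyme wells and -100% = no-enzyme wells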
# Conditions: Pin1 fluorescence polarization peptide binding assay; series mostly up to 57.5 µM; activity, negative = inhibition: at the top concentration
# Outline: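 Fluorescence polarization competition: compounds (titration) displace HiFluor-488-labeled Pin1-1b peptide from Pin1 (0.3 uM final) in pH 7.5 HEPES buffer with DTT, 10 min at room temperature; %Activity normalized to no-enzyme wells, curves fitted.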
# Peptidyl-prolyl cis-trans isomerase NIMA-interacting 1 (Homo sapiens), sequence (Q13526 whole entry, looked up): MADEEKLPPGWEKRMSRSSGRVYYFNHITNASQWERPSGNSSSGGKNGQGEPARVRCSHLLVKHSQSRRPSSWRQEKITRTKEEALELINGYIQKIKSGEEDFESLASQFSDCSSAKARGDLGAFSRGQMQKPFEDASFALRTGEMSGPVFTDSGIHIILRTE
row,SMILES,"activity, negative = inhibition [%]"
1,NC/C=C\C(=O)O,-2.52
2,N#CC(C#N)=C(N)/C(C#N)=C/c1ccc(O)cc1,56.4
3,C=CC1(C)CC(=O)C2(O)C(C)(O1)C(OC(C)=O)C(O)C1C(C)(C)CCC(O)C12C (centres undefined),-5.49
4,Nc1ncnc2c1ncn2C1CCCC1,5.15
5,Cc1nc2c(OCc3ccccc3)cccn2c1CC#N,3.98
6,OC[C@H]1NC[C@@H](O)[C@@H]1O,1.37
7,O=C(O)c1ccccc1Nc1cccc(OCc2ccc3ccccc3n2)c1,-7.34
8,Nc1ccc(N2C(=O)c3ccccc3C2=O)c(Cl)c1,0.133
9,CCCCOc1cc(CC2CNC(=O)N2)ccc1OC (centres undefined),6.97
10,O=[N+]([O-])c1cccc2cn[nH]c12,-2.55
11,NCCS(=O)O,-7.98
12,Cn1ccnc1,1.3
13,NC1C=CC=C(C(=O)O)C1 (centres undefined),6.11
14,NCCNS(=O)(=O)c1cccc2c(Cl)cccc12,0.203
15,Nc1ccc(-c2nc3ccc(-c4nc5ccc(N)cc5[nH]4)cc3[nH]2)cc1,-10.5
16,Oc1cc2c(cc1O)C(c1ccccc1)CNCC2 (centres undefined),6.96
17,O=C(O)C1CCNCC1,-0.642
18,CCN(CC)CCOC(=O)c1cc(Cl)c(N)cc1OC,-1.36
19,CCCCS(=N)(=O)CC[C@H](N)C(=O)O (some centres undefined),6.39
20,CSC(=N)N,5.1
21,O=C(O)C1CCCNC1 (centres undefined),1.62
22,O=C1C2C=CC=CC2=NC(=S)N1CCN1CCC(=C(c2ccc(F)cc2)c2ccc(F)cc2)CC1 (centres undefined),0.126
23,CC(=O)[C@H]1CCC2C3CC=C4C[C@@H](OS(=O)(=O)O)CC[C@]4(C)C3CC[C@@]21C (some centres undefined),-16.5
24,OC[C@H]1O[C@@H](n2cnc3cncnc32)[C@H](O)[C@@H]1O,-3.3
